# Test results reported in paper PMC4336329 (PLoS ONE, 2015).
# Among all 310,000 compounds or so, about 14,000 (4.5%) showed an effect of 50% or more. The effect is printed as a negative number. The entries come from a sample that favours strong results as a whole.
# Target: human ether-à-go-go-related gene (hERG) potassium channel (human, UniProt Q12809)
# Test: primary screen, population patch clamp on CHO cells stably expressing hERG; higher = less effect of the substance
# 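Further: peak tail current of the secondary pulse compared with the same well before compound.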
# Sequence of human ether-à-go-go-related gene (hERG) potassium channel (Q12809 whole entry, looked up): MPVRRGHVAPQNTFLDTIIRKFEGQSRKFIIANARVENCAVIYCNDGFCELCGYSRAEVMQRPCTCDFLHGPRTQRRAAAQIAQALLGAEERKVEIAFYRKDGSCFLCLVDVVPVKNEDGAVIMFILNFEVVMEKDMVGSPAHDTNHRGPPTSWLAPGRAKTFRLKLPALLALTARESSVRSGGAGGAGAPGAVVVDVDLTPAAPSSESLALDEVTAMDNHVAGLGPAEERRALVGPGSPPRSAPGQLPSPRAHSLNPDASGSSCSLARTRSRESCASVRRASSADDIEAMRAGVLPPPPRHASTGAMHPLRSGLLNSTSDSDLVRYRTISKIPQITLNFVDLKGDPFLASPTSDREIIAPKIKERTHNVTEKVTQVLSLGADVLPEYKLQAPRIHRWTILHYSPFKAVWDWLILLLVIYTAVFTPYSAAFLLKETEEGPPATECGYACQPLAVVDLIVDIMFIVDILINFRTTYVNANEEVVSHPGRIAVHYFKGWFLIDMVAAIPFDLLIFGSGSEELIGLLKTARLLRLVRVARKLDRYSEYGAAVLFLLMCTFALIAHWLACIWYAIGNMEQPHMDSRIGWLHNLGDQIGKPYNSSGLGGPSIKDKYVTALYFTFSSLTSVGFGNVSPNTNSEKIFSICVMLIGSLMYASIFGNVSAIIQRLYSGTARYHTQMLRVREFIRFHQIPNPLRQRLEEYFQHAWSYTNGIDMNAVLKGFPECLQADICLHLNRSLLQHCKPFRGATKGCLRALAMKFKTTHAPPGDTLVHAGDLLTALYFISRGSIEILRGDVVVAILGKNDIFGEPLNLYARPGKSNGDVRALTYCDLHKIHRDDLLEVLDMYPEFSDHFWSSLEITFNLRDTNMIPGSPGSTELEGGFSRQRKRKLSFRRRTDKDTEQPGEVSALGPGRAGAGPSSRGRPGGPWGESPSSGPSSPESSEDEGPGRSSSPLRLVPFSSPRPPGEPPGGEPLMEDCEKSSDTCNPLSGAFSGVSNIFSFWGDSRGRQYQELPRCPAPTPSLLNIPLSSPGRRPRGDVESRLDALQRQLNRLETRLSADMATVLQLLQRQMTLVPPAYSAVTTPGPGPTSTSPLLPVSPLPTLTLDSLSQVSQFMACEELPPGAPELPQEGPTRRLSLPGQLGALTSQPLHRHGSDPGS
row,Compound,"hERG current change (%, negative = inhibition) at 10uM"
1,Cc1ccc(CN(C)C(=O)c2c(C)nn(-c3ccccc3)c2C)cc1,8.12%
2,COC(=O)c1ccc(N2CCN(C)CC2)c(NC(=O)c2ccc(Br)o2)c1,-55.8%
3,COc1ccc(C2=NOC(Cn3nc(C(=O)NCc4cccs4)cc3-c3ccccc3)C2)cc1 (stereo not drawn),-51.3%
4,COc1ccc(C2c3[nH]c4ccccc4c3CCN2Cc2ccoc2)c(F)c1 (stereo not drawn),-36.9%
5,Cl.OCCNc1nc(NCc2ccccc2)c2ccccc2n1,-54.6%
6,CC1CCN(CCCNC(=O)c2cc3c(Cl)nc4ccccc4c3s2)CC1,-66.2%
7,COc1ccccc1OCCNC(=O)C1CC(=O)N(Cc2ccccc2)C1 (stereo not drawn),-10.2%
8,CC(C)N1CCC(N2CCN(C/C=C/c3ccc(F)cc3)CC2CCO)CC1 (stereo not drawn),-6.87%
9,O=C1N(c2cccc(Cl)c2)C(c2cccnc2)N2CCCN12 (stereo not drawn),-4.39%
10,COc1cc(OC)c2c(-c3ccccc3)cc(=O)oc2c1C(CCN1CCCC1)c1ccc2c(c1)OCO2 (stereo not drawn),-46.9%
11,N#CCCn1ncn(-c2ccccc2)c1=S,1.22%
12,O=S(=O)(c1cccc(-c2nc3ccccc3s2)c1)N1CCOCC1,-7.39%
13,O=C(/C=C/c1cccc([N+](=O)[O-])c1)NCc1ccccc1,-23.2%
14,O=C1CCCC2=C1C(c1cccs1)n1nc(SCc3ccc(C(=O)O)cc3)nc1N2 (stereo not drawn),2.81%
15,O=C(CCc1nc2ccccc2n1-c1ccccc1)NCCO,6.97%
16,Cl.O=C(CNCC1CCCCC1)Nc1ccc(OC(F)(F)F)cc1,-62.4%
17,O=C(CCCOc1ccc(Cl)cc1)Nc1nncs1,-28.9%
18,CCCn1c(=O)c(C(=O)NCc2ccncc2)c(O)c2ccccc21,-63%
19,Br.CCN1C2=NCCCN2c2cc(C)c(C)cc21,-23.2%
20,CC(c1ccccc1)C1CC(=O)N(Cc2ccco2)C1=O (stereo not drawn),25.9%
21,CCC(C)[C@H](NC(=O)OC(C)(C)C)C(=O)N/N=C/c1ccc2cc(OC)ccc2n1 (stereo partly drawn),-13.7%
22,CC(C(=O)OCC(=O)c1ccccc1)N1C(=O)C2C3CCC(C3)C2C1=O (stereo not drawn),10.5%

row,Compound,"hERG current change (%, negative = inhibition) at 10uM"
1,O=C(CN1C(=O)c2ccc([N+](=O)[O-])cc2C1=O)NCc1ccco1,12.4%
2,O=C(CN1CCCCC1)N/N=C/c1ccccc1OCc1ccccc1,-30.2%
3,CC(C)n1nc(C(=O)N2CCN(S(=O)(=O)c3cccs3)CC2)c2ccccc2c1=O,-28.7%
4,CCCCn1c(O)c(C(CC)=NCCN2CCOCC2)c(=O)[nH]c1=O,-15.3%
5,Cc1ccccc1-n1c(Cc2cccs2)n[nH]c1=S,14.3%
6,Cc1ccc(S(=O)(=O)Cc2ccc(C(=O)N3CCCC3)o2)cc1,-6.89%
7,COc1ccccc1C1CCN(Cc2ccc(Cl)cc2Cl)CC1,11.1%
8,Cc1cccc(NC(=O)Nc2ccc(S(N)(=O)=O)cc2)c1,13.4%
9,Cc1cc(OCC(=O)Nc2ccncc2)cc(C)c1Cl,6.51%
10,CC[C@]1(c2ccccc2)C(=O)N(C(=O)OC)N1C(=O)OC,25.2%
11,Cc1ccccc1C(=O)c1cccn1CC(=O)NCc1ccccc1,21.7%
12,Cc1ccc(SCCC(=O)Nc2ccccc2Br)cc1,12.8%
13,COc1ccc(/C=N\NC(=O)CNC(=O)C2COc3ccccc3O2)cc1[N+](=O)[O-] (stereo not drawn),-73.8%
14,COc1ccc(CNC(=O)CSc2ccc(Br)cc2)cc1OC,-63.1%
15,O=C(CN1C(=O)COCC1=O)N1CCOCC1,3.2%
16,CC(OC(=O)c1ccc(F)c(S(=O)(=O)N2CCOCC2)c1)C(=O)NCC1CCCCC1 (stereo not drawn),1.84%
17,O=c1c2ccccc2nnn1COc1ccc(Cl)cc1Br,22.2%
18,CCOc1cc2[nH]c(=O)n(CCCN3CCN(c4ccc(OC)cc4)CC3)c(=O)c2cc1OCC,-67.8%
19,Cc1ccc(O)c(NC(=O)C2CC(c3ccc(F)cc3)=NO2)c1 (stereo not drawn),-3.98%
20,Cc1ccsc1C1NC(=O)c2ccccc2N1 (stereo not drawn),5.58%
21,C/C=C/C=C/C(=O)N1CC2(CC(c3cccc(NC(=O)/C=C/C)c3)=NO2)C[C@@H]1C(N)=O (stereo partly drawn),2.75%
22,CCOc1ccc(CN2CCN(C3CCC3)CC2CCO)cc1 (stereo not drawn),-19.2%

row,Compound,"hERG current change (%, negative = inhibition) at 10uM"
1,CCC(C)(C)n1nnnc1C(C(C)C)N1CCN(C)CC1.Cl (stereo not drawn),6.63%
2,CC(C)=N/N=C(\c1cccc([N+](=O)[O-])c1)C12CN3CN(CN(C3)C1)C2,7.66%
3,N#CCc1ccc(NC(=O)c2ccc(S(=O)(=O)N3CCCC3)cc2)cc1,16.9%
4,C[C@@H]1CC[C@H]2C(=O)N3[C@@H](CC[C@@H](C)[C@@H]3c3ccc(Br)cc3)C(=O)N2[C@H]1c1ccc(Br)cc1,5.03%
5,O=C1C2C3c4ccccc4C(c4ccccc43)[C@@H]2C(=O)N1c1ccccn1 (stereo partly drawn),5.6%
6,CC(C)(CN1CCC(Cc2ccccc2)CC1)NS(=O)(=O)c1ccccc1.O=C(O)C(=O)O,-60.8%
7,Cn1ncc(Cl)c1C(=O)N1CCc2ccccc21,-13.9%
8,CCN1CCN(c2ccc(S(=O)(=O)N3CCOCC3)cc2NC(=O)c2ccc(C)c(C)c2)CC1,-40%
9,CCOC(=O)COc1coc(CN2CCN(c3ccccc3)CC2)cc1=O,9.43%
10,CC(=O)c1cc(Cl)ccc1OCc1cccc(S(=O)(=O)N2CCOCC2)c1,-68.9%
11,COc1ccc(N(CC(=O)N2CCN(Cc3ccc4c(c3)OCO4)CC2)S(=O)(=O)c2ccc(F)cc2)cc1,-84.6%
12,CCNC(=O)CSc1nnc(-c2cc(-c3ccc(Cl)cc3)nc3ccccc23)o1,-82.3%
13,Br.CCCCCCCCOC(=O)c1c(CSC(=N)N)n(C)c2cc(Br)c(OC(C)=O)cc12,-22.8%
14,COc1ccc(-n2nc(C(=O)NCC(=O)NCc3ccccc3OC)c3ccccc3c2=O)cc1,-69.5%
15,COc1ccc(-n2c(=S)[nH]c3ncccc3c2=O)cc1,7.98%
16,O=C(CN1CCN(Cc2ccc(F)cc2)C1=O)NCc1cccs1,-1.62%
17,CN(C(=O)c1ccc(OC2CCN(CCc3ccccc3)CC2)cc1)C1CCOC1 (stereo not drawn),-25.3%
18,Cc1ccc(C(=O)N/C(=C\c2ccccc2F)c2nc(=S)[nH][nH]2)cc1,14.4%
19,CN(C)S(=O)(=O)Nc1ccccn1,16.5%
20,Cc1ccc(NC(=O)C2CCC(CNC(=O)[C@@H]3Cc4ccccc4CN3)CC2)cc1 (stereo partly drawn),-25.8%
21,C=CCN1C(=O)NC(c2ccc(OC)cc2)(C(F)(F)F)S/C1=C(\C#N)c1nnc(N2CCOCC2)n1-c1ccccc1 (stereo not drawn),-62.4%
22,COc1cccc(N2CCN(C(=O)c3cccnc3)CC2)c1,11.2%
